Reference: PubChem BioAssay AID1159580 (chemical genetic matrix, 2015)
Values joined by “and” are separate entries in the source; they are usually repeats but may differ in a detail not shown here. Equal values may be shown once. Out of some 5,500 compounds screened, about 2,000 (36%) were called active. About 18% were inconclusive and are not listed. Cut-off read from the data, not from the text of the source: active = normalized growth mostly below about 0.91 (no sharp cut-off); inconclusive = no clear call, values can overlap the other calls; inactive = mostly above about 0.92. Some of the results follow.

Assay: chemical genetic growth profiling, strain panel (AID 1159580);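 note: tested at 20 µM; growth read once vehicle control cultures reached saturation at 30 °C; 1 = growth at the plate median or of vehicle wells; lower values mean less growth of the strain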
Conditions: S. cerevisiae deletion strains, growth OD

Measured: normalized growth

COc1ccc2c(c1OC)C(=O)O[C@@H]2[C@H]1c2cc3c(cc2CCN1C)OCO3
inactive: locus YAL013W, strain DEP1, hits give low values 1.03 | locus YAL021C, strain ccr4, hits give low values 1.01 | locus YAL026C, strain drs2, hits give low values 0.993 | locus YAL030W, strain snc1, hits give low values 0.991 | locus YBL061C, strain skt5, hits give low values 0.992 | locus YBR009C, strain hhf1, hits give low values 0.984 | locus YBR021W, strain FUR4, hits give low values 1.04 | locus YBR023C, strain chs3, hits give low values 0.987 | locus YBR171W, strain sec66, hits give low values 1 | locus YBR229C, strain ROT2, hits give low values 1.01 | locus YBR231C, strain swc5, hits give low values 0.989 | locus YBR279W, strain paf1, hits give low values 0.992 | locus YCL011C, strain gbp2, hits give low values 0.996 | locus YCL016C, strain dcc1, hits give low values 0.974 | locus YCL029C, strain bik1, hits give low values 1.02 | locus YCL061C, strain MRC1, hits give low values 0.995 | locus YCL069W, strain vba3, hits give low values 1 | locus YCR088W, strain abp1, hits give low values 0.997 | locus YDL005C, strain med2, hits give low values 0.997 | locus YDL035C, strain GPR1, hits give low values 1.03 | locus YDL040C, strain nat1, hits give low values 0.991 | locus YDL074C, strain BRE1, hits give low values 1.03 | locus YDL101C, strain DUN1, hits give low values 1.01 | locus YDL134C, strain PPH21, hits give low values 1.01 | locus YDL185W, strain tfp1, hits give low values 1.03 | locus YDL192W, strain arf1, hits give low values 1.02 | locus YDR001C, strain nth1, hits give low values 1 | locus YDR069C, strain doa4, hits give low values 0.981 | locus YDR101C, strain arx1, hits give low values 1.01 | locus YDR137W, strain rgp1, hits give low values 0.969 | locus YDR150W, strain NUM1, hits give low values 1.02 | locus YDR159W, strain sac3, hits give low values 0.991 | locus YDR162C, strain NBP2, hits give low values 1.02 | locus YDR195W, strain ref2 0.985 | locus YDR297W, strain sur2, hits give low values 0.985 | locus YDR318W, strain mcm21, hits give low values 1.03 | locus YDR334W, strain swr1, hits give low values 0.998 | locus YDR335W, strain msn5, hits give low values 0.989 | locus YDR388W, hits give low values 1.02 | locus YDR392W, strain spt3, hits give low values 0.929 | locus YDR502C, strain sam2, hits give low values 1.01 | locus YEL003W, strain gim4, hits give low values 1.01 | locus YEL037C, strain rad23, hits give low values 1 | locus YEL061C, strain CIN8 (second series), hits give low values 1.01 | locus YEL061C, strain CIN8, hits give low values 1.01 | locus YER015W, strain faa2, hits give low values 0.974 | locus YER016W, strain bim1, hits give low values 0.991 | locus YER110C, hits give low values 1.03 | locus YER111C, strain swi4, hits give low values 1.01 | locus YER155C, strain BEM2 (second series), hits give low values 0.995 | locus YER155C, strain BEM2, hits give low values 1.02 | locus YER167W, strain BCK2, hits give low values 1.04 | locus YFR010W, strain ubp6, hits give low values 1.01 | locus YGL078C, strain dbp3, hits give low values 1.03 | locus YGL086W, strain mad1, hits give low values 1.03 | locus YGL167C, strain pmr1, hits give low values 0.984 | locus YGL173C, strain kem1, hits give low values 0.993 | locus YGL227W, strain vid30, hits give low values 0.994 | locus YGL240W, strain doc1, hits give low values 0.958 | locus YGL248W, strain PDE1, hits give low values 1.02 | locus YGL253W, strain hxk2, hits give low values 0.999 | locus YGR078C, strain PAC10, hits give low values 1.01 | locus YGR135W, strain pre9, hits give low values 1.01 | locus YGR229C, strain SMI1, hits give low values 1.03 | locus YGR252W, strain gcn5, hits give low values 1.06 | locus YHR013C, strain ard1, hits give low values 0.965 | locus YHR027C, strain rpn1, hits give low values 1.01 | locus YHR030C, strain SLT2, hits give low values 1.02 | locus YHR079C, strain IRE1 (second series), hits give low values 1.02 | locus YHR079C, strain IRE1, hits give low values 0.995 | locus YHR094C, strain hxt1, hits give low values 1.02 | locus YHR129C, strain ARP1, hits give low values 1.02 | locus YHR142W, strain chs7, hits give low values 1.01 | locus YHR200W, strain rpn10, hits give low values 1.01 | locus YIL066C, strain RNR3, hits give low values 1.02 | locus YIL073C, strain SPO22, hits give low values 1.11 | locus YIL125W, strain kgd1, hits give low values 1.02 | locus YIR030C, strain dcg1, hits give low values 1.01 | locus YJL092W, strain hpr5, hits give low values 0.999 | locus YJL095W, strain BCK1 (second series), hits give low values 0.996 | locus YJL095W, strain BCK1, hits give low values 1.01 and 1 | locus YJL115W, strain asf1, hits give low values 0.997 | locus YJL129C, strain trk1, hits give low values 1.02 | locus YJL134W, strain LCB3, hits give low values 1.01 | locus YJL154C, strain vps35, hits give low values 0.999 | locus YJL164C, strain tpk1, hits give low values 0.984 | locus YJL166W, strain qcr8, hits give low values 0.975 | locus YJL168C, strain set2, hits give low values 1.01 | locus YJL187C, strain SWE1 (second series), hits give low values 1.02 | locus YJL187C, strain SWE1, hits give low values 0.988 | locus YJR043C, strain POL32, hits give low values 1.06 | locus YJR066W, strain TOR1, hits give low values 0.975
